AmpC no deterg = qHTS Inhibitors of AmpC Beta-Lactamase (assay without detergent); 0.52% of 330,000 active; AmpC nitrocefin hydrolysis, absorbance 480 nm, 0.0001% Triton; Potency, µM (series often up to 57.1 µM), without a hit: at the highest dose activity change, negative = inhibition, actives largely listed as inhibitors;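 also: plate controls were no compound for no effect and no enzyme for full effect; nearly all actives have a fitted effect of over 20% in size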
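20 mM phosphate pH 7.0 + 0.01% (detergent screen) or 0.0001% Triton X-100; 5.3 nM AmpC reagent; cpd preinc 15 min RT; nitrocefin (800 uM stock) to start; A480 q20 s × 4 min; Activity was normalised to no-enzyme and no-compound control wells.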
AmpC detergent = qHTS Inhibitors of AmpC Beta-Lactamase (assay with detergent); Potency, µM (highest dose often 114 µM), without a hit: top-dose activity change, negative = inhibition, usual class: inhibitors; AID 485294, 2010; 0.041% of 370,000 active; AmpC hydrolysis of nitrocefin, absorbance 480 nm, 0.01% Triton;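 also: 0% = no-compound wells and -100% = no-enzyme wells; nearly all actives have a fitted effect of over 25% in size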
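AmpC (5.3 nM in the dispensed reagent) in 20 mM phosphate pH 7.0 with 0.01% (detergent screen) or 0.0001% Triton X-100 was preincubated with compounds for 15 min at room temperature. Nitrocefin was then added from an 800 uM solution, and hydrolysis was followed at 480 nm.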
LmPK inhibitor = qHTS Assay for Inhibitors of Leishmania Mexicana Pyruvate Kinase (LmPK). purified LmPK, Kinase-Glo ATP luminescence, 1 h. Potency, µM (series often up to 57.5 µM), for inactives: at the highest dose activity change, negative = inhibition, actives largely listed as inhibitors. 0.37% of 290,000 active. AID 1721, 2009. Q27686
Target sequence (Q27686 whole entry, looked up): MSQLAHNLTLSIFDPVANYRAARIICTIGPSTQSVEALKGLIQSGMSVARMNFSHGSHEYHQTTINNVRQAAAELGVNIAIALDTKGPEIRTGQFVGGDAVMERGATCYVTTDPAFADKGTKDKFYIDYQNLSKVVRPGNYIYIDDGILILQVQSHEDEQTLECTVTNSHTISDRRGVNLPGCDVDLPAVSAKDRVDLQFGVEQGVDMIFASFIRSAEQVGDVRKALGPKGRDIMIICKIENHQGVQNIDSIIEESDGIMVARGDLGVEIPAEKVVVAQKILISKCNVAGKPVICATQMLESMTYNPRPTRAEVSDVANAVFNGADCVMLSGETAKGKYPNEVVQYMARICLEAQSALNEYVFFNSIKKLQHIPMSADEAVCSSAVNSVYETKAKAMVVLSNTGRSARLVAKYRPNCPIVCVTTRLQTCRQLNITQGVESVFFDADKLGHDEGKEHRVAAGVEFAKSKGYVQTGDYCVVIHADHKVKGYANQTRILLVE
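qHTS format; LmPK 0.1 nM; substrates PEP 0.5 mM and ADP 0.1 mM. One-hour room-temperature incubation, then coupled luciferase luminescence; 0.5 nM enzyme wells mark activation.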
Tb PYK inh = qHTS of Trypanosoma Brucei Inhibitors; pyruvate kinase (Trypanosoma brucei), Q57TT1; TbPYK enzyme, Kinase-Glo Plus ATP luminescence, 45 min; Potency, µM (highest dose often 76.8 µM), for inactives: at the highest dose activity, negative = inhibition, hits mostly inhibitors; 0.12% of 410,000 active; AID 624173, 2012; also: nearly all actives have a fitted effect of over 50% in size
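T. brucei PYK with substrate was exposed to pin-transferred compounds across a concentration series, then started with 130 uM ADP (final). After 45 min at room temperature, Kinase-Glo Plus luminescence was read, normalized and curve-fitted.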
RE007 growth inh = qHTS Assay for Inhibitors of the HIV-1 protein Vpr. S. pombe RE007 Vpr strain, BacTiter-Glo ATP luminescence, 24 h. Potency, µM (series often up to 92.2 µM), without a hit: at the highest dose activity change, negative = less growth, actives largely listed as inhibitors. 0.21% of 360,000 active; active = well fitted falling curve with a large enough effect; inconclusive = small, poorly fitted or top-dose-only effect; inactive = no such curve, though single readings can be large or run the other way; also: nearly all actives have a fitted effect of over 50% in size
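Fission yeast RE007 carrying one integrated HIV-1 vpr copy, seeded at OD 0.01 in PMG+AL medium with 23 nL pinned compound. Grown 24 h at 30 degrees; viability read by BacTiter-Glo luminescence after 5 min.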
FBPA Giardia inh = qHTS Assay for Inhibitors of Fructose-1,6-bisphosphate Aldolase from Giardia Lamblia; purified Giardia FBPA; Potency, µM (doses to about 59.6 µM), for the others: top-dose activity, negative = inhibition, usual class: inhibitors; 0.71% of 290,000 active; AID 2451, 2010; also: nearly all actives have a fitted effect of over 55% in size
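Giardia FBPA (40 nM reagent) was preincubated 10 min at RT with compound (up to 57.5 uM final), then substrate plus GAPDH/TPI/NAD/arsenate coupling system with diaphorase/resazurin was added; resorufin fluorescence (525/598 nm) was read after 20 min.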
The depositor's hits bear a star; ? = inconclusive; . = no result given; [ ] = remark or other dose. An excerpt weighted towards active compounds, which were near 1.4% of everything screened. Unless noted, calls follow the shape of the dose curve; as a rule, active = well fitted curve in the direction sought with a large enough effect; inconclusive = small, poorly fitted or top-dose-only effect, or another doubt; inactive = no such curve, though single readings can be large; an effect the other way counts as inactive or inconclusive. Unless noted, % is scaled to controls: 0 for no effect and ±100 for the full control effect; potency is read from the fitted curve at half-maximal effect.

SMILES	AmpC no deterg	AmpC detergent	LmPK inhibitor	Tb PYK inh	RE007 growth inh	FBPA Giardia inh
Cc1cccc2sc(NNC(=O)c3cc(=O)c4ccccc4o3)nc12	-40.9%	-1.0%	-14.8%	?	-13.9%	-16.5%
Cc1c(Br)c(O)c(Br)c2sc(=O)oc12	20µM*	-3.9%	0.4%	?	-16.9%	?
O=C1C=CC(=O)c2c(O)c(Cl)c(Cl)c(O)c21	.	.	.	.	.	12.6µM*
C/C(=N\NC(=O)c1cc2ccccc2cc1O)c1ccc(C)o1	7.94µM*	1.1%	-22.8%	-14.5%	-10.1%	.
CCN(C(=O)c1cn(CC)c(=O)c2cc(OC)c(OC)cc12)c1ccc(C)c(C)c1	.	-7.4%	.	2.8%	.	.
COc1ccc(CNC(=O)CCCn2c(=O)c3cccn3c3ccc(F)cc32)cc1OC	.	6.9%	.	6.7%	.	.
C(=N\Nc1nncc2ccccc12)/c1ccccn1	-5.3%	-6.9%	?	-14.8%	?	-16.9%
Clc1cccc(Cl)c1CON/C=N/c1ncnc2sccc12	1.12µM*	0.7%	4.8%	1.1%	4.1%	-3.1%
Nc1ncnc2c1ncn2[C@@H]1O[C@H](COP(=O)(O)OP(=O)(O)OP(=O)(O)O)[C@@H](O)[C@H]1O	-35.8%	?	.	-20.2%	3.16µM*	.
Cc1cccc(Cn2c(CNS(=O)(=O)c3ccc(C(C)C)cc3)nc3cccnc32)c1	.	2.5%	.	-2.3%	.	.
CCCC(=O)NC1=C(Cl)C(=O)c2ccccc2C1=O	.	.	.	?	7.08µM*	.
CC(=O)C1=C(C)NC(SCC(N)=O)=C(C#N)C1C (stereo not drawn)	-9.4%	-7.0%	15.2%	8.91µM*	2.0%	?
O=C(Nc1ccccc1C(=O)N/N=C/c1ccc(O)cc1)c1ccccc1	-37.3%	5.4%	14.1µM*	-22.6%	?	-9.4%
Cc1ccccc1C(=O)OC1OC(=O)C(Cl)=C1Nc1ccc(C(=O)O)cc1 (stereo not drawn)	1.12µM*	1.26µM*	2.9%	-29.5%	-6.5%	-3.2%
Nc1ccc2nc(-c3ccccc3)[nH]c2c1	-18.8%	1.4%	14.1µM*	-12.1%	-6.5%	-12.9%
Cn1c(=O)cc(OCC(=O)N2CCN(C3CCCCC3)CC2)c2ccccc21	0.891µM*	?	2.9%	-1.4%	-4.2%	-14.1%
S=c1[nH]nc(CCc2nc3ccccc3[nH]2)n1-c1cccc(Cl)c1	-22.9%	1.4%	10µM*	?	2.1%	-1.4%
Cc1ccc(S(=O)(=O)c2c(Nc3cc(F)ccc3F)sc(C(=O)c3ccc(F)cc3)c2N)cc1	.	10.7%	.	1.1%	.	.
Cc1ccc(N/N=C(/Sc2nnnn2-c2ccccc2)C(=O)c2ccccc2)cc1	3.98µM*	35.5µM*	4.2%	-6.2%	6.9%	4.5%
CN1CCCN(Cc2ccc(Cl)cc2Cl)CC1	-0.2%	-3.9%	-9.7%	0.5%	-7.7%	19.9µM*
CCC(C)(C)c1ccc(OCCCC[n+]2ccc(C)cc2)c(C(C)(C)CC)c1	256.8%	-6.6%	-2.5%	6.8%	?	-2.6%
C/C(=N\Nc1nc2ccccc2s1)c1cccs1	-1.9%	10.1%	-5.8%	-8.2%	35.5µM*	-5.2%
COc1ccc(N2CCN(C(=O)c3nc(-c4ccc(Cl)cc4)n4c3CCCCC4)CC2)cc1	.	20.7%	.	11.6%	.	.
CCOc1ccc(C(=O)NCCc2csc(-c3ccc(C(F)(F)F)cc3)n2)cc1OCC	.	1.7%	.	-4.0%	.	.
CC(C)c1ccc(NC(=O)c2ccc(=O)n(Cc3ccccc3)c2)cc1	.	-2.9%	.	-0.4%	.	.
SMILES	AmpC no deterg	AmpC detergent	LmPK inhibitor	Tb PYK inh	RE007 growth inh	FBPA Giardia inh
CCOc1cccc(N2C(=O)CC(N(CCc3ccc(OC)c(OC)c3)C(=O)CC)C2=O)c1 (stereo not drawn)	61.7%	0.9%	-0.5%	0.0%	-1.2%	-0.7%
O=C(O)CCCN1C(=O)/C(=C/c2ccc(-c3nc4ccccc4s3)o2)SC1=S	-24.4%	-5.6%	3.1%	-10.9%	-5.0%	-21.7%
FC(F)(F)c1ccc(Cl)c(-n2c(Cc3cccs3)n[nH]c2=S)c1	-45.5%	?	8.91µM*	?	17.4%	-4.0%
CC1(C)S[C@@H]2[C@H](NC(=O)[C@H](N)c3ccc(O)cc3)C(=O)N2[C@H]1C(=O)O	-22.6%	35.5µM*	-1.8%	-4.5%	-11.9%	-13.7%
CCn1c(=O)c2cc(C(=O)N3CCN(C)CC3)sc2c2ccccc21	0.631µM*	-5.0%	-1.0%	-1.8%	5.3%	-1.3%
COc1ccc(CCNC(=O)c2ccc(Cn3c(=O)c4cccn4c4cccnc43)cc2)cc1OC	.	-2.3%	.	-1.8%	.	.
COc1ccc(C2c3c(n(C)c4ccccc34)C(=O)N2CC(=O)Nc2cccc(Cl)c2)cc1 (stereo not drawn)	.	-4.3%	.	3.5%[15.4 µM]	.	.
S=c1[nH]nc(CCSCc2ccccc2)n1-c1ccccc1	-38.5%	3.9%	-7.4%	5.62µM*	7.2%	4.8%
CCCCOC(=O)C1[C@H]2C(=O)N(c3ccccc3CC)C[C@]23C=C[C@H]1O3 (stereo partly drawn)	22.7%	-17.1%	-1.5%	2.0%	12.5%	2.4%
CC/C=C(/C(=O)N[C@@H]1C(=O)N2C(C(=O)OCOC(=O)C(C)(C)C)=C(COC(N)=O)CS[C@H]12)c1csc(N)n1	.	.	.	-6.1%	.	.
COc1ccc(C(=O)c2coc3ccc(O)c(CN4CCCCC4)c23)cc1	39.8µM*	3.4%	4.3%	-4.0%	-5.4%	0.4%
COc1cc(-c2cc(OC)c3c(C)oc(C)c3c(=O)c2)ccc1OC(=O)c1ccccc1C	.	13.7%	.	-4.9%	.	.
O=C(N=Nc1c(O)[nH]c2ccccc12)c1cc(NS(=O)(=O)c2cccs2)cc(NS(=O)(=O)c2cccs2)c1	15.8µM*	2.6%	2.1%	-28.5%	8.9%	0.4%
Cc1ccc2sc(NNC(=O)c3cc(=O)c4ccccc4o3)nc2c1C	-46.6%	5.8%	0.5%	-22.3%	-15.4%	22.3µM*
CC1Cn2c(C(=O)NCCc3ccc(Cl)cc3)cc3cccc(c32)S1 (stereo not drawn)	.	27.4%	.	-0.3%[15.4 µM]	.	.
Cc1oc(=O)c(NC(=O)c2ccc(Cl)cc2)cc1C(=O)c1ccccc1	-58.4%	-13.6%	-0.7%	?	28.2µM*	-26.9%
COc1cc(/C=C2\C(=O)N(c3ccc(NC(C)=O)cc3)N=C2c2ccccc2)ccc1O	113.3%	?	-15.4%	-9.5%	-3.3%	-3.3%
COc1ccc(C(CC(=O)Nc2ccc(C)cn2)N2Cc3ccccc3C2=O)cc1OC (stereo not drawn)	.	11.5%	.	-12.6%	.	.
COCC(=O)N1c2nc(C(C)C)nn2C2(CCCCC2)[C@@H]2CCCC[C@@H]21	.	9.3%	.	3.8%	.	.
N#CCCN(Cc1cccnc1)C(=S)NC(=O)c1ccco1	11.0%[11.4 µM]	3.6%	-2.0%	-0.9%	3.9%	10.2%
COc1ccc(CN2C(=O)NC(=O)/C(=C/c3ccc([N+](=O)[O-])s3)C2=O)cc1	?	-6.9%	-8.5%	?	?	-29.4%

Compound activity from PubChem.
